ChEMBL document CHEMBL3988442, “University of Dundee, Small-Polar-MMV Screening Library” (2021)

Experiments:
[1] = biological target: T1, Aspartate--tRNA(Asp/Asn) ligase (Mycobacterium tuberculosis (strain ATCC 25618 / H37Rv)) (UniProt P9WFW3); experiment: Assay for Asp RNA synthetase-1 from Mycobacterium tuberculosis; type: functional; design: scale not given: direction of the effect not stated beside the values; details: 30 µM; further: in the data most compounds retested in dose-response had high values
T1 sequence (whole entry): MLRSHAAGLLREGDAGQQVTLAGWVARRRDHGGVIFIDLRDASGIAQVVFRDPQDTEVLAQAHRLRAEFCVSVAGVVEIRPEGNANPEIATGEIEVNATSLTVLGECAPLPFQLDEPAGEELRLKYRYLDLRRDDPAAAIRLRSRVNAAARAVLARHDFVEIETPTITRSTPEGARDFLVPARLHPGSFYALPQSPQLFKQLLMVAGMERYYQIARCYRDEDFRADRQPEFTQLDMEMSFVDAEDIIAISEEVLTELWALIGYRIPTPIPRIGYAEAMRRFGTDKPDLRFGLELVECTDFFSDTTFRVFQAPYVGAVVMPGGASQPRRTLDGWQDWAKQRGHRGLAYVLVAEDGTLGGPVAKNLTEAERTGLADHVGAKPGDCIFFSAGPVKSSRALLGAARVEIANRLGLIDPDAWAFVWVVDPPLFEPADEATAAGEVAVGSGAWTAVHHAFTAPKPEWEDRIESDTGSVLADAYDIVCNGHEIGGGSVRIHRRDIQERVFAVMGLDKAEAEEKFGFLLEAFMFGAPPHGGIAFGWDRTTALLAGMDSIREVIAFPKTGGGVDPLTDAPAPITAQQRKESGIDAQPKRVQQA

[2] = biological target: Shiga toxin 2 (Escherichia coli O157:H7) (UniProt P09385+P09386); experiment: E. coli 0.157:H7 Shiga Toxin SOP - stx2 screening assay; type: functional; design: scale not given: direction of the effect not stated beside the values; details: 30 µM

SMILES	Percent Effect [1] [%]	Percent Effect [2] [%]
c1ccc(-n2cc(CN3CCCC(Cn4cncn4)C3)nn2)cc1 (stereo not drawn)	-9.82	-48.9
CCCN1CCC(N(Cc2ncc(C)o2)C(C)=O)C1 (stereo not drawn)	2.38	2.8
Cc1cc(C)cc(-c2cccc(CC3(C(=O)O)CCOCC3)c2)c1	2.93	-30
O=C(c1ccnnc1)N1C[C@@H](OCC2CCCC2)[C@H]2OCCC[C@H]21	7.95	-3.97
c1cnc2c(c1)cc([C@H]1CCCO1)n2CCN1CCOCC1	7.52	12.7
CC(CNC(=O)c1ccccc1Oc1cccnc1)N(C)C (stereo not drawn)	-2.89	-5.12
O=C([C@H]1CCCO1)N1CC[C@H](O)[C@@H]1Cc1ccncc1	-1.01	1.58
COCCC(=O)N1CCC2(COCc3c(C)nc(NCC4CC4)nc32)C1 (stereo not drawn)	1.96	0.582
Cc1cccc(N2CCC(NC(=O)CCCc3cccs3)CC2)n1	8.77	-2
O=C(CCc1ccccc1)N1CCn2cc(CN3CCCC3)nc2C1	0.131	-15.9
O=S(=O)(CCNCc1cccc2c1OCCO2)N1CCOCC1	-2.82	-39
CC(=O)N1CCCCC1c1nc2c(c(N3CCCCC3)n1)CN(C)CC2 (stereo not drawn)	-1.98	2.68
CCn1ccnc1CN1CCN(CC(=O)NC(C)(C#N)C2CC2)CC1 (stereo not drawn)	-4.1	27.2
CC(C)(N)C(=O)N1CCCC1c1cncc(Oc2ccc(F)cc2)n1 (stereo not drawn)	-3.75	-12.5
CN(Cc1ncc[nH]1)S(=O)(=O)c1cccc(C(=O)N2CCOCC2)c1	8.16	-12.2
Cc1ccccc1CNC(=O)CN1CCN(Cc2nccn2C)CC1	8.88	6.67
COc1c(CNCCNC(=O)c2ccco2)c(C)nn1C	-2.68	14.7
COc1ccc(-c2nccnc2C2CCN(C(C)=O)CC2)cc1	0.0149	12
COCCN1C(=O)CO[C@H]2CN(Cc3c[nH]nc3-c3ccccc3)C[C@@H]21	-1.03	7.69
Cc1nn(C)c(C)c1NC(=O)CN1CCc2c(nc(C(C)C)n2C)C1	-0.413	5.73
CC(C)n1ccnc1CN1CCCN(C(=O)CC2C=CCC2)CC1 (stereo not drawn)	1.91	-0.917
CCc1cnc(CN(C)C2CCN(CCc3ccccn3)C2)o1 (stereo not drawn)	0.0557	-7.08
Cc1ncsc1C(=O)Nc1cccc(OCC(F)F)n1	-0.449	1.86
CC(C)NC(=O)N1CCN(S(=O)(=O)C2CC2)CC2(CNC(=O)C2)C1 (stereo not drawn)	-2.4	-12.6
COc1ccc(C(=O)N(C)Cc2nnc3ccccn23)c(OC)c1	0.49	24.6

SMILES	Percent Effect [1] [%]	Percent Effect [2] [%]
COc1ccc(-c2ccnc3c2C(=O)CCC3)cc1	-5.43	-32.1
CS(=O)(=O)N1CCC(Oc2cnccn2)CC1	-0.656	-5.3
CCN1CCCn2c(nc(CNC(=O)c3ccsc3)cc2=O)C1	7.56	11.3
Cc1nn(C)c(N(C)C)c1CNCCNS(C)(=O)=O	-4.66	17.7
CN(C)CCN1C[C@@H]2CN(C(=O)c3ccsc3)C[C@@H]2C1=O	-4.34	-40.9
Cn1ncc2c(N3CCN(C(N)=O)CC3)nc(C3CCCC3)nc21	1.25	-24.2
Cc1noc(Cl)c1CCC(=O)N1CCc2sccc2C1	-1.63	18.9
O=C(CN1CCCS1(=O)=O)NCCOc1ccc2c(c1)CCC2	-5.23	9.97
CO[C@H]1CCN(Cc2cnn(C)c2)[C@@H]2CN(Cc3cccnc3)C[C@H]12	3.14	-40.9
Cc1c(NC(=O)NCC(C)N2CCOCC2)cccc1OC(F)F (stereo not drawn)	-1.79	3.31
Cc1nc(CN2C[C@@H]3CN(C(=O)c4ccnnc4)C[C@@H]3C2=O)cs1	-3.71	-1.02
COc1ccc(CNC(=O)N(Cc2ccc(F)cc2F)C2CC2)cn1	-9.17	-13
CC(NC(=O)NCCCN1CCCCCC1)c1nncn1C (stereo not drawn)	2.07	-17.6
Cc1cc(C)nc(Nc2cccc(C3CCCN(C)C3)n2)n1 (stereo not drawn)	-3.29	1.38
CC(C)c1cc(NC(=O)CN2CCc3ccccc3C2)on1	-1	-13
O=C(CN1CCCC1Cn1cncn1)NCCOc1cccc(F)c1 (stereo not drawn)	-0.983	18.7
Cn1cc(C(=O)CC2CCCN2C(=O)c2cncc3ccccc23)cn1 (stereo not drawn)	-4.82	-3.94
OCC1CCCN1c1cc(NCCc2c[nH]c3ccccc23)ncn1 (stereo not drawn)	11.5	-28.9
COc1cccc(CNc2c(C)cnc3c2c(=O)n(C)c(=O)n3C)c1	-3.02	-31.1
COCc1ccccc1C(=O)N1CCCC(n2nc(C)cc2C)C1 (stereo not drawn)	-2.97	-10.9
Cc1ccc(-c2nc(CN3CCCC3Cn3cc(C)cn3)no2)cc1 (stereo not drawn)	1.48	-24.5
Cn1cnc2c1CCN(CCS(=O)(=O)c1ccccc1)C2	-1.69	0.397
C[C@@H]1CN(C(=O)c2ccsc2)C[C@]12CCN(c1ccsc1)C2=O	-1.75	1.46
c1cnc(NCc2cncc3c2CCN(Cc2cccs2)C3)nc1	3.81	-9.08
Cc1nn(C)c2c(NCc3ccccc3F)nc(C3CC3)nc12	12.5	-20.5

SMILES	Percent Effect [1] [%]	Percent Effect [2] [%]
Cc1cnc2n(c1=O)CC(C(=O)Nc1cccc3cccnc13)CS2 (stereo not drawn)	16.3	23.5
Cc1nc2ccccc2c(=O)n1CCC(=O)N1CCNC(=O)C1	-5.81	27.4
CCN(CC)C(=O)c1ccn(COc2ccccc2)n1	-2.64	4.36
CCOc1ccc(Cl)c(C(=O)N2CCN(CCO)CC2)n1	0.455	15.7
CN(C)CCNC(=O)c1cnc2c(c1)nc(-c1ccccc1Cl)n2C	3.74	5.62
CC(C)(C)c1ccc(C2(C(=O)NCCCS(C)(=O)=O)CC2)cc1	8.98	-49.3
CCc1nnc(CNCC2CCCN2c2cccnn2)o1 (stereo not drawn)	-1.12	-52.3
CNc1cccc(C2CCCN(C(=O)c3ccncc3)C2)n1 (stereo not drawn)	-6.06	17.8
O=C1CCCN1Cc1ncn2c1CN(C(=O)c1cccc(F)c1)CCC2	-3.2	3.75
CN(C)C(=O)C1CN(Cc2ccccc2)CCN(S(C)(=O)=O)C1 (stereo not drawn)	-2.4	-6.7
CCOCCn1nc(C)cc1C(=O)N1CC[C@](C)(O)[C@H](C)C1	-4.03	4.67
CCc1ccc(CN2CCC3(CC2)CNC(=O)CO3)o1	-0.662	-2.48
CCN(CC)C1CCN(C(=O)NCc2nncn2CC)CC1	-0.573	-26
Cn1cnnc1C1CCCN(C(=O)c2ccc3c(c2)OCCCO3)C1 (stereo not drawn)	0	1.29
CCCn1nc2c(cc1=O)CN(Cc1cc(C)on1)CC2	10	-9.16
Oc1ccc(N2CCN(Cc3cc4c(cc3Br)OCCO4)CC2)cc1	4.07	6.03
Cc1cnn(CC2CCCCN2C(=O)c2cc(Cl)c[nH]2)c1 (stereo not drawn)	1.83	-31.9
Cc1ncc2c(n1)CN(CCCc1nc3ccccc3o1)CC2	6.8	-10.6
Cc1cccnc1CNCC1(O)CCCN(CC2CCCCC2)C1=O (stereo not drawn)	-2.28	13.1
Cc1ccc([C@@H]2CN(S(=O)(=O)c3cccs3)C[C@H]2N(C)C)cc1	-0.804	19.8
CC(C)(C(=O)NCC1CC1)c1ccccc1F	-1.98	-2.97
CNS(=O)(=O)c1cccc(C(C)NCc2cccc(OC)c2)c1 (stereo not drawn)	0.915	-24.3
O=C(C1CCN(c2snc3ccccc23)CC1)N1CCCCCC1	3.13	-32.4
O=C(NCCN1CCOCC1)c1ccc(-n2ccc3ccccc32)s1	3.45	-47.9
